Results on 42 sequences are retold here after article PMC7819943, “Rice protein-binding microarrays: a tool to detect cis-acting elements near promoter regions in rice”.

The full ranking holds about 39,000 sequences; the median of “fluorescence intensity (a.u.)” is about 4,300, and the highest 2% start at about 39,000. The sample as a whole holds a higher share of the highest values than the screen did.

This experiment addresses T1, OsSMF1 (Oryza sativa, UniProt Q6ZLB0 1-436).
T1 sequence: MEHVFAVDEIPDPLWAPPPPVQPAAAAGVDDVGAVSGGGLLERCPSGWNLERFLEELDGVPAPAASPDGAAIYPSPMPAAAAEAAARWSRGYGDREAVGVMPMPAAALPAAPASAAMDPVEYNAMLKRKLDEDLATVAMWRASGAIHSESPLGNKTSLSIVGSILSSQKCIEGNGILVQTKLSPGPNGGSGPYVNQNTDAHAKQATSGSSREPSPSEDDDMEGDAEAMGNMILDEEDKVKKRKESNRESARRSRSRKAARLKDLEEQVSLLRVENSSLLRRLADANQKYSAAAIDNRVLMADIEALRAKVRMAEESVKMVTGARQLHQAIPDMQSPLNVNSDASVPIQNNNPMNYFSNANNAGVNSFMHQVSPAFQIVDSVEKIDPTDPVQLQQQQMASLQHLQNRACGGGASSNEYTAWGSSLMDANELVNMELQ
As to the kind of experiment: protein-binding microarray (RPBM); PBS, 2% BSA, 51.3 ng/ul salmon testes DNA, 50 uM zinc acetate, 200 nM TF, 25 C, 1 h; high values mean tight binding. To be noted: protein: recombinant; tags: N-terminal polyhistidine and DsRed monomer fusion (pET32a); chain copies: 2; label: CyDye5-dUTP incorporated in the synthesized complementary strand; 3' TTTTT single-stranded linker to array surface; dsDNA, one strand shown. The method, boiled down:
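Polyhistidine-tagged DsRed fusions of transcription factors, joined at the N-terminus, were expressed in E. coli BL21-CodonPlus and isolated on Ni–NTA. They were incubated at 200 nM for 1 h at 25 °C on a custom Agilent array, double-stranded and BSA-blocked, in PBS with 2% BSA, salmon testes DNA and 50 µM zinc acetate. The binding signal is per-feature fluorescence intensity (arbitrary units) read on an Axon 4000B scanner after washing.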
For the sequence “ATCCATAACTATGTAACGTCATAGCCACCCAGCCTCGCTTCGGAGTCACCTAGTGCAG”, the binding signal is 5580 fluorescence intensity (a.u.). “TTTGGTTAGTGAATTTAGCTATCCTCTCCTTGACTTCCTACGGAGTCACCTAGTGCAG”: the binding signal is 3660 fluorescence intensity (a.u.). Turning to “GTCACCGAAGGCGATTAAGGGACAAGCTATAGCTGATTTTCGGAGTCACCTAGTGCAG”, the binding signal was 46100 fluorescence intensity (a.u.). The figure for “TTTTAGCCTCCTTTTGGTTAATCTTTGTTTGATCCAAGAACGGAGTCACCTAGTGCAG” is 10200 fluorescence intensity (a.u.). With “CGTGAAAGTGCTTCGAAAGGTGTCAGCAGGTGCGCGGAGCCGGAGTCACCTAGTGCAG”, the binding signal is 3530 fluorescence intensity (a.u.). The value for “TGCAGCGCCCTCAGCGTTTTGCGCTGCCGTGGCCATCACGCGGAGTCACCTAGTGCAG” was 4300 fluorescence intensity (a.u.); that for “AGATCGACCAATGATACACACACAGCATATGAATCCTTTCCGGAGTCACCTAGTGCAG” was 41400 fluorescence intensity (a.u.). In the case of “TATTTAAGTCAGTACTAAAGCACACATGTACAAATTTTACCGGAGTCACCTAGTGCAG”, the binding signal is 4160 fluorescence intensity (a.u.). The figure for “CATGGATAGGATAATCGTAACAATTATCTAGACAGTGATGCGGAGTCACCTAGTGCAG” is 3140 fluorescence intensity (a.u.); for “GTCTAGCTAGTGCAATTAGAGTAACCTATATATCACACAACGGAGTCACCTAGTGCAG” it is 52200 fluorescence intensity (a.u.). The figure for “ACCAATCGCATGACGATATTCCCGCTCCCACAATCGCGTTCGGAGTCACCTAGTGCAG” is 3550 fluorescence intensity (a.u.); for “ATGGGCCATGGCCCATCCGTGCCACGTGTCGCATGCTCCTCGGAGTCACCTAGTGCAG” it is 27900 fluorescence intensity (a.u.); for “AGATCTGCACAACCATAACGGCTAAAGAGGAGATACCAAACGGAGTCACCTAGTGCAG” it is 65500 fluorescence intensity (a.u.). “CCACACAGCGATAATCGAGCGGATTGGACCAAAGTACGAGCGGAGTCACCTAGTGCAG”: the binding signal is 38200 fluorescence intensity (a.u.). “TTATATATCCCTGATAGCTGATTAGTTGGCACATCAGCATCGGAGTCACCTAGTGCAG”: the binding signal was 3210 fluorescence intensity (a.u.). The value for “GCGGAGGCCGCCGGCTGACGTGGCTCCCAACGGCCGGGAGCGGAGTCACCTAGTGCAG” was 21200 fluorescence intensity (a.u.); that for “ATAATAGCACATGTGGATATCTGTAGAATTCATTTCGTGTCGGAGTCACCTAGTGCAG” was 3550 fluorescence intensity (a.u.). Consider “GCCGCCGCCGCCGTCTGCACCCGCGTCAGCGCTCCACAAACGGAGTCACCTAGTGCAG”, for which the binding signal is 3440 fluorescence intensity (a.u.). The value for “AATCCGCCGAGGGACTTATTGTGACCGGTTTTGATTAGTTCGGAGTCACCTAGTGCAG” was 19600 fluorescence intensity (a.u.); that for “TGAATATAAACACAACTACATTTAGCGACAGAAGAAGAACCGGAGTCACCTAGTGCAG” was 40600 fluorescence intensity (a.u.). The value for “AGAGGCGAAATCGCGGCTACGGAGGCGGCGGCGGTGGCGGCGGAGTCACCTAGTGCAG” was 3390 fluorescence intensity (a.u.); that for “AACCACCCTCCGCCGCCGCCGCCGCTCGCCGTAGTCACCTCGGAGTCACCTAGTGCAG” was 3180 fluorescence intensity (a.u.); that for “TTATTTTGGTCAGTTGAAGTGTGGAAAATGGTGAAAATCTCGGAGTCACCTAGTGCAG” was 3880 fluorescence intensity (a.u.). The value for “CTTGAAGGAAAACAAGTATAAGGTTCATCCTCATCATCACCGGAGTCACCTAGTGCAG” was 3270 fluorescence intensity (a.u.); that for “TAGTAGATCTAGTATTTTATCTTTAGTCCATCTACCGAGCCGGAGTCACCTAGTGCAG” was 28500 fluorescence intensity (a.u.); that for “GTATTGAGAATTGTATGACTAATCAATGTTGCCTTACTTACGGAGTCACCTAGTGCAG” was 5200 fluorescence intensity (a.u.).

Take “TCTCTCTCATCCTTCCAATCGATCTCCTCGACCTGCTATGCGGAGTCACCTAGTGCAG”: the binding signal is 3440 fluorescence intensity (a.u.).

With “GTTTGAGATGTGTAATAAAGGATCGATCTTGTTGACGATCCGGAGTCACCTAGTGCAG”, the binding signal is 3530 fluorescence intensity (a.u.). The value for “GTTGAATTCTGTGCGTGTAAGCAGACCTGCATTGCCGTCGCGGAGTCACCTAGTGCAG” was 3170 fluorescence intensity (a.u.); that for “TATATATGCACCGAGACACATATGAATCATCACACGTCTTCGGAGTCACCTAGTGCAG” was 3550 fluorescence intensity (a.u.). The figure for “ACTTGTCACTTGGTTCACACTAAGAGCACTTGACATATCTCGGAGTCACCTAGTGCAG” is 17900 fluorescence intensity (a.u.); for “GGGCAGCGCTAACCCAAAGCTCCTGCGATTCCAAACCGACCGGAGTCACCTAGTGCAG” it is 64800 fluorescence intensity (a.u.); for “TCTTGATGATGTGGAGTTTATGGAAACTATGTCTAGTGTTCGGAGTCACCTAGTGCAG” it is 7560 fluorescence intensity (a.u.). The value for “GTAGTACCATGTATTAGATGGACTTCTCCACGTTTCTCTGCGGAGTCACCTAGTGCAG” was 4980 fluorescence intensity (a.u.); that for “CTTTTGCTCACATGGCGTGCCACCGTGGCGTGCCCGCATGCGGAGTCACCTAGTGCAG” was 16200 fluorescence intensity (a.u.).

For the sequence “TGGTGGTGGAAATTTTGGAAATCGTGAGGGCTACACATACCGGAGTCACCTAGTGCAG”, the binding signal is 3550 fluorescence intensity (a.u.). “ATATTCTGATATGTCAATATTATTGTGTATGATTGATTGTCGGAGTCACCTAGTGCAG”: the binding signal is 46700 fluorescence intensity (a.u.). Turning to “GCCCGCCCGTCCCGTCCGACGTCCGCGTCACGCACGCGCGCGGAGTCACCTAGTGCAG”, the binding signal was 7940 fluorescence intensity (a.u.). “ACATGCAAAGATGCCACATCATCATCCACTATCACTAATTCGGAGTCACCTAGTGCAG”: the binding signal was 17600 fluorescence intensity (a.u.). The figure for “AAATAGTCACACATAAAATACTATTCATATTTTATCATCTCGGAGTCACCTAGTGCAG” is 13500 fluorescence intensity (a.u.); for “CCGTCGACTCTGTGCCACGTCCTGTTGCTCGTCGGATTCCCGGAGTCACCTAGTGCAG” it is 14000 fluorescence intensity (a.u.).

Regarding “GCACATCGCGCTCGCCGAAGCAGAACCACGCGGCCACCGGCGGAGTCACCTAGTGCAG”, the binding signal was 3240 fluorescence intensity (a.u.).
